# PubChem BioAssay (NCI)
# Compounds without any hit were thinned out: in the full panel of roughly 83,000, 20% have a hit.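 The test compound was applied at a single concentration to cells in 96-well plates for 48 hours, and percent growth was recorded.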 A number with no mark means an inactive call. The source made the active and inactive calls. Rule for the calls: active = growth percent below 10; inactive = the rest.
# Columns and labels:
# Assay in all cases: NCI-60 one-dose screen, 48 h (100 = growth as untreated, 0 = no growth, -100 = all killed)
# NCI-H23 lung = settings: 10 µM unless noted
# NCI-H460 lung = settings: 10 µM unless noted
# K-562 leukemia = settings: 10 µM unless noted
# RXF 393 renal = settings: 10 µM unless noted
# SF-295 CNS = settings: 10 µM unless noted
# M14 melanoma = settings: 10 µM unless noted
# HT29 colon = settings: 10 µM unless noted
# U251 CNS = settings: 10 µM unless noted
# SK-MEL-5 melanoma = settings: 10 µM unless noted
# UO-31 renal = settings: 10 µM unless noted
# CAKI-1 renal = settings: 10 µM unless noted
# A498 renal = settings: 10 µM unless noted
# HL-60(TB) leukemia = settings: 10 µM unless noted
# CCRF-CEM leukemia = settings: 10 µM unless noted
# RPMI-8226 leukemia = settings: 10 µM unless noted
# HS 578T breast = settings: 10 µM unless noted
# T-47D breast = settings: 10 µM unless noted
# BT-549 breast = settings: 10 µM
# HCT-116 colon = settings: 10 µM unless noted
# HCC-2998 colon = settings: 10 µM unless noted
SMILES,growth (NCI-H23 lung) [%],growth (NCI-H460 lung),growth (K-562 leukemia),growth (RXF 393 renal),growth (SF-295 CNS),growth (M14 melanoma),growth (HT29 colon),growth (U251 CNS),growth (SK-MEL-5 melanoma),growth (UO-31 renal),growth (CAKI-1 renal),growth (A498 renal),growth (HL-60(TB) leukemia),growth (CCRF-CEM leukemia),growth (RPMI-8226 leukemia),growth (HS 578T breast),growth (T-47D breast),growth (BT-549 breast),growth (HCT-116 colon),growth (HCC-2998 colon) [%]
CNC(=O)Oc1cc(C(C)C)ccc1Sc1ccc(C(C)C)cc1OC(=O)NC,76.4,34.9%,25.6%,64.3%,26.9%,89.2%,97.6%,46.2%,33.1%,65.7%,67%,88.5%,40.4%,36.5%,51.2%,67.7%,77.7%,94.2%,66.5%,104
OC1(c2ccccc2F)c2ccccc2C2=NCCN21 (configuration not stated),86.7,118%,88.7%,-10.4% (active),91.8%,107%,105%,104%,94.6%,84.2%,64.4%,105%,83.8%,93%,107%,110%,104%,110%,,100
Oc1ccc(O)c2c1C1(Cl)C(Cl)=C(Cl)C2(Cl)C1(Cl)Cl,59.3,55.3%,27.5%,29.8%,21.7%,32.6%,66.4%,51.6%,42.3%,44.2%,34.6%,34.9%,31%,56.9%,64%,55.6%,19.4%,29.2%,28.4%,
COc1ccc(NP2(=O)OCC(C)(N)CO2)cc1 (configuration not stated),92,108%,88.9%,104%,,101%,98.7%,,96.3%,75.6%,,,95%,88.9%,,109%,78.5%,77%,98.8%,109
C/C1=C/C(=O)O[C@@H]2C[C@@H](CC[C@H](C)/C=C\C=C\CC1)O[C@@](OCCc1ccccc1)([C@@H]1CSC(=O)N1)C2,35.1,21.6%,36.3%,-77.1% (active),17.7%,38.5%,8.63% (active),16.4%,-21.2% (active),-62.5% (active),-74.3% (active),-29.1% (active),90.6%,21.2%,46.7%,-2.84% (active),61%,-43% (active),33.5%,55.9
CCOc1c(Cl)cc(CNC(C)C(O)c2ccccc2)cc1OC (configuration not stated),80.4,75.1%,13.9%,67%,48.4%,57.4%,53.1%,34.3%,82.7%,92.6%,87.9%,32.9%,20.5%,77.7%,71.7%,67.5%,86%,72.2%,59.2%,81.3
NC(=O)C(Br)CBr (configuration not stated),24.1,4.13% (active),-50.1% (active),,81.1%,,-21.8% (active),26.9%,55.6%,-51.8% (active),,103%,-23.2% (active),-12.1% (active),-39.3% (active),51.1%,1.22% (active),,-92.7% (active),38.4
CCC(C)(C)O,111,104%,,111%,87.7%,107%,109%,108%,101%,93.8%,93.6%,83.1%,86.4%,6.63% (active),106%,105%,107%,110%,111%,112
CC[C@@]1(C2O[C@@H](C3O[C@@](O)(CC)[C@H](C)C[C@@H]3C)C[C@@H]2C)CC[C@H]([C@]2(C)CCC3(C[C@H](O)[C@@H](C)[C@@H]([C@H](C)[C@@H](OC)[C@H](C)C(=O)O)O3)O2)O1 (some centres not stated),16.5,,,,,,,,,,24.5%,42.7%,,,,,30.2%,32.5%,,
O=C(N/N=C/c1ccc([N+](=O)[O-])o1)c1cc([N+](=O)[O-])cc([N+](=O)[O-])c1O,94.1,105%,,102%,104%,102%,97.4%,91.8%,95%,80%,88.5%,79.7%,93.5%,98.3%,99.8%,104%,93.5%,103%,,102
COc1cc(C2CC(=O)Nc3nc(N)[se]c32)c(OC)c2c1OCO2 (configuration not stated),99.7,23.9%,,,6.71% (active),85.1%,98.5%,48%,,86.8%,89.8%,102%,84.4%,104%,119%,91.2%,89%,101%,65.7%,121
O=C(O)C1(Br)CC12c1ccccc1-c1ccccc12 (configuration not stated),97.1,111%,86.6%,99.5%,,102%,104%,,98.4%,82.4%,,,94%,97.4%,,110%,82.5%,94.9%,100%,106
COC[CH2][Hg][C]#[C][Hg][CH2]COC,71,94.4%,96.7%,59.4%,,73.2%,100%,,,92.8%,94.8%,103%,89.3%,,,85.3%,91.7%,111%,99.2%,103
Cc1nnc([S-])s1.[Au+].c1ccc([PH+](c2ccccc2)c2ccccc2)cc1,12.2,57.3%,1.12% (active),-84.6% (active),75%,-2.48% (active),12%,-59.9% (active),-45.9% (active),-3.87% (active),-26.8% (active),25.1%,-15.2% (active),0.579% (active),-1.82% (active),30.8%,-40.2% (active),33.9%,-60.1% (active),37
NC(Cc1ccc2c(c1)OCO2)c1ccc2c(c1)OCO2 (configuration not stated),105,104%,96.5%,,96.8%,102%,102%,107%,103%,100%,95.2%,92.1%,108%,98.2%,96.3%,103%,113%,,,106
C[C@]12CCc3sc(-c4ccc(Cl)cc4)nc3C1=CC[C@@H]1[C@@H]2CC[C@]2(C)C(=O)CC[C@@H]12,,72.5%,7.44% (active),-36.9% (active),5.96% (active),97.6%,,36.7%,62.4%,47.3%,67.7%,73.3%,39%,14.5%,-17.8% (active),44.6%,66.2%,60.6%,52.3%,90.4
Oc1c(Br)cc(Br)cc1Br.[Cu+2],104,103%,107%,109%,97.6%,103%,104%,110%,102%,81.2%,104%,106%,87.9%,101%,,109%,119%,122%,,95.8
CCCCOC(=O)c1ccccc1C(=O)O.CCCCOC(=O)c1ccccc1C(=O)O.[Cu+2],107,109%,96.2%,116%,,101%,107%,,98%,96.5%,113%,105%,89.6%,108%,,97.3%,104%,105%,,104
